The campaign covered roughly 340,000 compounds. About 1,700 (0.5%) were called active. Roughly 2% stayed inconclusive and do not appear here. The full list was thinned out, with actives kept by preference. A number with no mark means an inactive call. Rule as the data show it: active = activity change below about -65%; inconclusive = mostly about -30% to -63%; inactive = weaker than that.
% is scaled to controls: 0 for no effect and ±100 for the full control effect.

The subject of this experiment is CtBP / adenovirus E1A interaction (AlphaScreen). The experiment can be described thus: qHTS Assay for Inhibitors of the CtBP/E1A Interaction. The note with it: AlphaScreen GST-E1A/His-CtBP binding, 1536-well; stronger effect = lower value. The text has this: Carboxyl-terminal binding protein (CtBP) is a co-repressor for many transcription factors. […] Our studies have shown that CtBP is overexpressed in multiple human cancers, including lung, breast, and head and neck cancers. In particular, it is over-expressed in 50% of primary lung cancer and 90% of metastatic lesions. CtBP suppresses epithelial-specific genes as well as genes critical for apoptosis, providing the underlying molecular mechanism for its role in tumorigenesis. […] Based on the above data, we hypothesize that 1) CtBP suppresses the pro-apoptotic and epithelial genes, therefore overexpressed CtBP in human cancer cells increases EMT and cancer survival; 2) decreasing CtBP's function represents a targeted therapy for lung cancer and potentially multiple cancer types. As a co-repressor, CtBP binds to E1A and other transcription factors through a conserved peptide motif to carry out its action. Inhibiting this interaction using small molecules can potentially serve as effective cancer therapeutics.
To this end, we have developed a homogenous AlphaScreen assay targeting the CtBP/E1A interaction. We performed a large scale HTS of the Molecular Libraries Small Molecule Repository (MLSMR) to identify inhibitors of the CtBP/E1A interaction as potential anti-cancer therapeutics. Compounds identified can also be used as chemical probes to better understand the biological functions of CtBP.
NIH Chemical Genomics Center [NCGC]
NIH Molecular Libraries Probe Centers Network [MLPCN]
Assay Submitter (PI): Rui Zhao, University of Colorado Denver
The first step of the 5uL AlphaScreen assay is to dispense assay buffer (50 mM Tris, pH 8.0, 300 mM NaCl, 0.05% BSA, 0.02% Tween 20, 1 mM TCEP) into a Greiner 1536 white solid bottom microtiter plate (789175-F). Five microliters is added to Column 1, 4 uL is added to Column 2 and 3 uL is added to Columns 3 through 48. A 5X protein solution (125 nM GST-E1A protein + 125 nM His-tagged CtBP protein) is mixed and 1 uL is dispensed to Columns 3-48. Using a 1536 pintool, 23 nL of compound is transferred to the assay plate and the plate is incubated with a lid at 37 deg C in the dark for two hours. A solution of 5X AlphaScreen beads is mixed (50 ug/mL Glutathione linked donor beads + Nickel chelated acceptor beads) and 1 uL is dispensed to Columns 2-48. The assay plate is incubated for one hour, with a lid, at 37 deg C in the dark. The plate is read using a Perkin Elmer Envision using an AlphaScreen protocol.
Turning to `OC[C@@H]1CN(Cc2ccc(-c3ccccc3)cc2)C[C@H](n2cnc3c(NC4CCCC4)ncnc32)O1`, the activity change was -10.7%.
Then `CC(C)c1cccc(C(C)C)c1Nc1cn[nH]c1`, with -13.7%; and `NC(=S)NN=Cc1ccc(OC(=O)COc2cc(Cl)c(Cl)cc2Cl)cn1`, with -89.3% (active).
The same measure for `CC(C)(C)C(=O)CSc1nc2ccccc2o1`: 11.1%; for `O=C(NCCN1C(=O)C2C3C=CC(C3)C2C1=O)Nc1ccccn1` (stereo not given): -15.4%.
In the case of `CCOc1ccc(C(CC(=O)O)NC(=O)Cc2ccccc2)cc1OC` (stereo not given), the activity change was -13.3%.
Then `COc1ccc(CC(=O)NCC(=O)N/N=C/c2cc(Br)ccc2OC)cc1`, with -87.6% (active).
Then `CCCNC(=O)C1(C)CCN(Cc2csc(-c3ccc(Cl)cc3)n2)C1` (stereo not given), with -2.56%; and `CC(C)C[C@@H](COCc1ccc(Cl)cc1)N1CCN(C(=O)c2ccc(Cl)cc2Cl)CCC1=O`, with 0%; and `O=C(COC(=O)COc1cc(Cl)c(Cl)cc1Cl)NC1CC1`, with -0.684%.
With `O=C(Nc1ccccc1)/C(=C\c1ccco1)NC(=O)c1ccco1`, the activity change was 0.317%.
On to `Cc1cc(C(=O)N/N=C/c2cc([N+](=O)[O-])cc(C)c2O)n[nH]1`, for which the activity change is -87.9% (active).
For the molecule `O=C(COc1ccc(Cl)cc1Cl)N/N=C/c1ccccn1`, the activity change was -13%.
For the molecule `COc1ccc(/C=N\NC(=O)c2sc(N)nc2C)cc1OC`, the activity change was -68.1% (active).
The same measure for `Oc1ccc(N=Nc2nccs2)c(O)c1`: -92.5% (active); for `COc1ccc(Cc2nnc(SC)[nH]c2=O)cc1`: 0.0747%; for `Cc1cc(=O)oc2c(C)c(OCC(=O)NCCN3CCOCC3)ccc12`: 0.132%.
As for `Cc1nn(Cc2ccc(Cl)cc2)c(Cl)c1/C=N/NC(=O)c1cccnc1`, the activity change is -0.89%.
As for `O=C(N/N=C/c1cc([N+](=O)[O-])ccc1O)/C(=C\c1cccs1)NC(=O)c1ccccc1`, the activity change is -94.1% (active).
Then `CCCCNC(=O)CSc1nc2n[nH]c(C)c2c(=N)n1-c1cccc(Cl)c1C`, with -0.913%; and `CCCCCNC(=O)C1C(=O)Nc2ccccc2C(=O)N1C(C)(C)C` (stereo not given), with -0.209%.
The same measure for `COc1ccc(CN2CCC(C)(Oc3cccc(F)c3)C2)c2ccccc12` (stereo not given): -13.7%; for `Cc1ccc(-n2ncc3c(Nc4cccc(C(=O)O)c4)ncnc32)cc1`: -74.4% (active); for `Cc1ccc(C(=O)NC(=S)NCCN2CCOCC2)cc1`: -5.38%.
The same measure for `CC(=O)NC(c1cccc(F)c1)c1nc(-c2cccc(F)c2)cs1` (stereo not given): 6.59%.
On to `COc1ccc(NC(=O)CCCNC(=O)Cn2cnc3sc4c(c3c2=O)CCCC4)cc1OC`, for which the activity change was 20.4%.
For the molecule `CCOC(=O)c1ccc(Nc2cc3ccccc3c(=O)[nH]2)cc1`, the activity change is 2.43%.
Regarding `Cc1ccc(NC(=O)/C(=C/c2ccc([N+](=O)[O-])cc2)NC(=O)c2ccccc2)cc1`, the activity change was 4.11%.
Consider `CNC(=O)C1CN(C(=O)c2cccc(S(=O)(=O)N3CCc4ccccc43)c2)c2ccccc2O1` (stereo not given), for which the activity change is -7.74%.
The same measure for `COc1ccc(Br)cc1/C=N/Nc1ccc(Cl)c(C(=O)O)c1`: -2.31%; for `Cc1ccc(S(=O)(=O)n2oc(=O)c(C3CCCCC3)c2N)cc1`: -69.5% (active).
As for `Cc1cccc(C)c1NC(=O)CN1CCN(c2ccc(F)cc2)CC1`, the activity change was -4.18%.
As to `COc1cccc(NC(=O)CN(C)C(=O)c2cc(Cl)nc3ccccc23)c1`, the activity change was -3.92%.
On to `CN[C@H]1C[C@H]2c3cc(Oc4ccccc4C)ccc3CCN2C(=O)[C@H]1[C@H](C)O`, for which the activity change was -12.1%.
For the molecule `O=C(NCCOc1ccccc1)c1ccccc1F`, the activity change was 0.486%.
Then `Cc1ccc(S(=O)(=O)N2CCCCC2)cc1NC(=O)CCNC(=O)c1ccccc1Cl`, with 2%; and `Cc1ccc(S(=O)(=O)N2CCC(=O)N([C@H](COCc3ccccc3)C(C)C)CC2)cc1`, with 3.58%.
Then `COc1cccc(/C=N/Nc2ncc(C(F)(F)F)cc2Cl)c1O`, with -98.2% (active); and `COc1cccc(-c2cc3nc(NCCOc4ccccc4Cl)n(C)c(=O)c3s2)c1`, with 3.25%; and `CCc1nc2ccc(C(=O)Nc3cccc(OC)c3)cn2c1N(CCC(C)C)CCN(C)C`, with -9.75%.
As for `CCCCc1c(-c2ccc(Br)cc2)ncn1CCc1ccccc1OC`, the activity change was -11.3%.
For the molecule `CCCCN1C[C@H](c2ccc(Br)cc2)[C@@H](CC(=O)Nc2ccc(Br)cc2)C1=O`, the activity change was -4.21%.
The same measure for `COCCCNC(=O)c1cccc2c(-c3ccc(O)c(OC)c3)coc12`: -18.4%.
`CCN1CCN(C(c2cccnc2)c2cc(Cl)c3cccnc3c2O)CC1` (stereo not given): the activity change was -99.3% (active).
Then `CCCCCCCCN1C(=O)[C@H](CC(=O)NCc2cccc3ccccc23)C[C@@]2(C(=O)OC)CCCCC=C12`, with -7.91%.

These data come from PubChem BioAssay AID651724 (National Center for Advancing Translational Sciences (NCATS), 2012).
